From the supplement of paper PMC10338343
± gives the standard deviation.

System: MILI (PIWIL2) piRISC loaded with L1MC piRNA (26 nt)
Assay: pre-steady-state target cleavage rate (min^-1); guide: L1MC piRNA 5'p-UAACUAAAUACUAUGCAAGCUGUAGG; MIWI and MILI are mouse PIWI proteins and EfPiwi is from a freshwater sponge; tags in brackets are library labels; higher = faster piRNA-guided slicing of the target
Settings: auxiliary factor: 500 nM mouse GTSF1
Protocol: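 Cleave-'n-Seq: a library of target RNAs (target site embedded in constant flanks, ACAGCATTCCGCGTTAGTGATATCCG... 5' flank; DNA-blocked outside the site) at 0.1 nM was incubated with 1 nM active mouse MILI or MIWI piRISC (synthetic 5'-monophosphorylated piRNA guide) with or without 500 nM mouse GTSF1 at 33 °C for 1 min to 16 h. Uncleaved targets were sequenced and normalised to non-target controls, and the pooled three trials were fitted to a burst-and-steady-state model to give the pre-steady-state cleavage rate (min^-1; k3 is constrained to at most 1e-4). Sequence is the target site only; target names encode pairing extent (gX:gY) and contiguous / 1-mismatch / 2-mismatch / bulge geometry. Fits with R² ≤ 0 are excluded.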

**Q.** Which “pre-steady-state target cleavage rate” value does the source give for UCCUGGAACUGCUUGCAUAGUAUUUACAAA here?
**A.** Its value is 0.0945 ± 0.022.

**Q.** UCCUGGAACAGCUUGGUAAGUAUUUAGUAA was tested. Which “pre-steady-state target cleavage rate” value did it give?
**A.** The value was 0.11 ± 0.017.

**Q.** With UCCUGGAUGUCCUUGCAUAGUAAUUACUUA as the sequence, how does the “pre-steady-state target cleavage rate” value read?
**A.** Its value is 0.0143 ± 0.0067.

**Q.** Which “pre-steady-state target cleavage rate” value does the source give for UCCUGGAUGAGCUUGCAUACUAUUUAGUUA here?
**A.** The value was 0.0499 ± 0.0093.

**Q.** UCCUGGAUGUCGUUGCAUGGUAUUUAGUUA was tested. Which “pre-steady-state target cleavage rate” value did it give?
**A.** The value was 0.0354 ± 0.01.

**Q.** Which “pre-steady-state target cleavage rate” value does the source give for UCCUGGAUGAGGAUGCAUAGUAUUUAGUAA here?
**A.** Its value is 0.116 ± 0.029.

**Q.** Which “pre-steady-state target cleavage rate” value does the source give for UCCUGCUACAGCUUGCUAGUAUUUAGUUA here?
**A.** Its value is 0.0195 ± 0.0079.

**Q.** For UCCUGGAUGAGUCUUGCAUAGUAUUUAGUUA, which “pre-steady-state target cleavage rate” value is on record?
**A.** Its value is 0.105 ± 0.016.

**Q.** Which “pre-steady-state target cleavage rate” value does the source give for UCCUGGAUCACGUUGCAUAGUAUUUAGUUA here?
**A.** The value was 0.206 ± 0.019.

**Q.** Which “pre-steady-state target cleavage rate” value does the source give for UCCUGGAACAGCUUGCAUAGUAUUUUGUAA here?
**A.** The value was 0.0402 ± 0.012.

**Q.** How did the “pre-steady-state target cleavage rate” value turn out when UCCUGGAUGAGCUUGCAUAGUAUUUAUGUUA was run?
**A.** The value was 0.102 ± 0.021.

**Q.** UCCUGGAUCAGCUAGCAUACUAUUUAGUUA was tested. Which “pre-steady-state target cleavage rate” value did it give?
**A.** Its value is 0.0859 ± 0.012.

**Q.** For UCCUGGAUGACCUUGCAUAGUAAUUAGUUA, which “pre-steady-state target cleavage rate” value is on record?
**A.** Its value is 0.131 ± 0.027.

**Q.** How did the “pre-steady-state target cleavage rate” value turn out when UCCUGCAUCAGCUUGCAUAGUAUUUAGUUA was run?
**A.** Its value is 0.322 ± 0.021.

**Q.** Which “pre-steady-state target cleavage rate” value does the source give for UCCUGGAUGAGCUUGGUUAGUAUUUAGUUA here?
**A.** Its value is 0.195 ± 0.02.

**Q.** With UCCUGGAUGAGCUUGCAUAGUUAAUAGUUA as the sequence, how does the “pre-steady-state target cleavage rate” value read?
**A.** The value was 0.00524 ± 0.004.

**Q.** UCCUGGAUCAGCUUGAUAGUAUUUAGUUA was tested. Which “pre-steady-state target cleavage rate” value did it give?
**A.** Its value is 0.0575 ± 0.0091.

**Q.** Which “pre-steady-state target cleavage rate” value does the source give for UCCUGGUACAGCUUGCAUAGUAGUUAGUUA here?
**A.** The value was 0.2 ± 0.034.

**Q.** With UCCUGCUACAGCUUGCAUAGUAUUUUGUAA as the sequence, how does the “pre-steady-state target cleavage rate” value read?
**A.** The value was 0.107 ± 0.032.

**Q.** For UCCUGGAUGACCAUGCAUAGUAUUUAGUUA, which “pre-steady-state target cleavage rate” value is on record?
**A.** The value was 0.0729 ± 0.022.

**Q.** UCCUGGAUGUCGUUGCUUAGUAUUUAGUUA was tested. Which “pre-steady-state target cleavage rate” value did it give?
**A.** Its value is 0.0857 ± 0.011.

**Q.** How did the “pre-steady-state target cleavage rate” value turn out when UCCUGGAUGUCGUUGCAUAGUAUUGAGUUA was run?
**A.** The value was 0.0312 ± 0.011.

Same assay, conditions: auxiliary factor: none (no GTSF1)

**Q.** How did the “pre-steady-state target cleavage rate” value turn out when UCCUGGAACAGCUUGGUAAGUAUUUAGUAA was run?
**A.** Its value is 0.00425 ± 0.0016.

**Q.** For UCCUGGAUGAGCUUGCAUACUAUUUAGUUA, which “pre-steady-state target cleavage rate” value is on record?
**A.** The value was 0.00321 ± 0.0018.

**Q.** Which “pre-steady-state target cleavage rate” value does the source give for UCCUGGAUGUCGUUGCAUGGUAUUUAGUUA here?
**A.** Its value is 0.00854 ± 0.0034.

**Q.** How did the “pre-steady-state target cleavage rate” value turn out when UCCUGGAUGAGGAUGCAUAGUAUUUAGUAA was run?
**A.** Its value is 0.00444 ± 0.002.

**Q.** Which “pre-steady-state target cleavage rate” value does the source give for UCCUGCUACAGCUUGCUAGUAUUUAGUUA here?
**A.** Its value is 0.00519 ± 0.002.

**Q.** For UCCUGGAUGAGUCUUGCAUAGUAUUUAGUUA, which “pre-steady-state target cleavage rate” value is on record?
**A.** The value was 0.0093 ± 0.0029.

**Q.** Which “pre-steady-state target cleavage rate” value does the source give for UCCUGGAUCACGUUGCAUAGUAUUUAGUUA here?
**A.** The value was 0.00683 ± 0.0026.

**Q.** For UCCUGGAUGAGCUUGCAUAGUAUUUAUGUUA, which “pre-steady-state target cleavage rate” value is on record?
**A.** Its value is 0.00381 ± 0.0034.

**Q.** For UCCUGGAUCAGCUAGCAUACUAUUUAGUUA, which “pre-steady-state target cleavage rate” value is on record?
**A.** The value was 0.00444 ± 0.0019.

**Q.** Which “pre-steady-state target cleavage rate” value does the source give for UCCUGCAUCAGCUUGCAUAGUAUUUAGUUA here?
**A.** Its value is 0.00843 ± 0.0023.

**Q.** With UCCUGGAUGAGCUUGGUUAGUAUUUAGUUA as the sequence, how does the “pre-steady-state target cleavage rate” value read?
**A.** Its value is 0.0158 ± 0.0039.

**Q.** With UCCUGGAUCAGCUUGAUAGUAUUUAGUUA as the sequence, how does the “pre-steady-state target cleavage rate” value read?
**A.** The value was 0.00451 ± 0.002.

**Q.** For UCCUGGUACAGCUUGCAUAGUAGUUAGUUA, which “pre-steady-state target cleavage rate” value is on record?
**A.** The value was 0.00513 ± 0.0028.

**Q.** Which “pre-steady-state target cleavage rate” value does the source give for UCCUGGAACAGCUUCGAUAGUAUUUACAAA here?
**A.** The value was under 0.0001.

**Q.** How did the “pre-steady-state target cleavage rate” value turn out when UCCUGGAUGACCAUGCAUAGUAUUUAGUUA was run?
**A.** The value was 0.00375 ± 0.0034.

**Q.** Which “pre-steady-state target cleavage rate” value does the source give for UCCUGGAUGUCGAUGAUAGUAUUUAGUUA here?
**A.** Its value is under 0.0001.

**Q.** UCCUGGAUGUCGUUGCUUAGUAUUUAGUUA was tested. Which “pre-steady-state target cleavage rate” value did it give?
**A.** The value was 0.00861 ± 0.002.

**Q.** With UCCUGGAUGUCGUUGCAUAGUAUUGAGUUA as the sequence, how does the “pre-steady-state target cleavage rate” value read?
**A.** Its value is 0.00363 ± 0.0032.
